PubChem BioAssay (NCATS)
Results filed as inconclusive are left out. A call without a number means that no potency is given here. Calls of active or inactive are those of the source. The call rests on the fitted dose curve; in most records, active means well fitted cell-killing curve with a large enough effect; inconclusive means small, poorly fitted or top-dose-only effect; inactive means flat fitted curve, though single readings scatter.

Assay: qHTS of pediatric cancer cell lines to identify multiple opportunities for drug repurposing: Primary screen for TC32 cells (AID 1347089); further: nearly all actives have a fitted effect of over 60% in size
Settings: TC32 Ewing sarcoma viability, CellTiter-Glo luminescence, 48 h; series mostly up to 45.8 µM
Outline: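 In the primary qHTS, MIPE compounds were tested at 11 concentrations (0.78 nM to 46 µM) and NPC compounds at 8 (0.59 nM to 46 µM) on TC32 cells for 48 h. CellTiter-Glo luminescence gave viability.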
Potency means the concentration at half of the fitted maximal effect.

Structure (SMILES) | Potency
O=C(O)c1ccccc1C(=O)Nc1ccc(-c2ccccc2)cc1 | inactive
CCc1ccc(C=C2SC(=S)NC2=O)cc1 | inactive
CC=CC(=O)N(CC)c1ccccc1C | inactive
Cc1cnc(C(=O)O)c[n+]1[O-] | inactive
C[C@]12CC[C@@H]3c4ccc(O)cc4CC[C@H]3[C@H]1C[C@@H](O)[C@H]2O | inactive
O=c1ccn([C@@H]2O[C@H](CO)[C@H](O)[C@H]2O)c(=O)[nH]1 | inactive
COc1cc2c(cc1OC)CN(CCc1ccc(NC(=O)c3cc(OC)c(OC)cc3NC(=O)c3cnc4ccccc4c3)cc1)CC2 | inactive
O=C1C[C@@H](c2ccc(O)cc2)Oc2cc(O)cc(O)c21 | inactive
NS(=O)(=O)c1cccc2c1C(=O)c1cccc(O)c1C2=O | inactive
C[C@]12CC[C@@H]3c4ccc(O)cc4C[C@@H](CCCCCCCCCS(=O)CCCC(F)(F)C(F)(F)F)[C@H]3[C@H]1CC[C@H]2O (stereo partly specified) | inactive
N#CC(=C(N)Sc1ccccc1N)C(C#N)=C(N)Sc1ccccc1N | inactive
CC(C)(C(=O)NCC(F)(F)C(F)(F)F)C(=O)N[C@@H]1C(=O)Nc2ccccc2-c2ccccc21 | inactive
CCCCCCCCCCCC1=C(O)C(=O)C=C(O)C1=O | inactive
C=C1C(=O)OC(CCCCCCCC)C1C(=O)O (stereo unspecified) | inactive
CCc1ccc(OCc2ccccc2C(=O)Nc2ccc3nc(C)cc(N)c3c2)cc1 | 20.8 µM (active)
C[C@H]1[C@H](NC(=O)C(=NOC(C)(C)C(=O)O)c2csc(N)n2)C(=O)N1S(=O)(=O)O | inactive
CC(=O)OC1C(C)OC(Oc2c(-c3ccc(O)cc3)oc3cc(O)cc(O)c3c2=O)C(O)C1OC(C)=O (stereo unspecified) | inactive
Cc1c[nH]c(C=C2C(=O)Nc3ccccc32)c1CCC(=O)O | inactive

Structure (SMILES) | Potency
CC1(C)CCC[C@@]2(C)[C@@H]1CC[C@@]1(C)OC(=O)C[C@H]21 | inactive
COc1ccc2cccc(CCNC(C)=O)c2c1 | inactive
O=C(O)c1ccc(-c2c[nH]c3ncc(-c4ccccc4)cc23)cc1C1CCCC1 | inactive
O=C(OCC#CCSc1nnc(-c2cccc3ccccc23)o1)c1cc2ccccc2s1 | inactive
CN(C)Cc1cccc(N=C(c2ccccc2)c2c(O)[nH]c3cc(C(=O)N(C)C)ccc23)c1 | inactive
O=C1c2ccccc2-[n+]2ccc3c([nH]c4ccccc43)c21 | 4.66 µM (active)
Cc1ccc(C(=O)Nc2cccc(C(F)(F)F)c2)cc1Nc1nc(-c2cccnc2)nc2c1cnn2C | inactive
Cc1ccccc1C(C(=O)NC1CCCCC1)N(C(=O)Cn1ccnc1C)c1cccc(F)c1 (stereo unspecified) | inactive
COc1ccc(-n2c(C)c([N+](=O)[O-])c3ccc(O)cc32)cc1 | inactive
CO[C@H]1C=CO[C@@]2(C)Oc3c(C)c(O)c4c(O)c(c5c(c4c3C2=O)NC2(CCN(CC(C)C)CC2)N=5)=NC(=O)C(C)=CC=C[C@H](C)[C@H](O)[C@@H](C)[C@@H](O)[C@@H](C)[C@H](OC(C)=O)[C@H]1C | inactive
CCOC(=O)O[C@]1(C(=O)OCCl)CC[C@@H]2[C@H]3CCC4=CC(=O)C=C[C@]4(C)[C@@H]3[C@@H](O)C[C@@]21C | inactive
O=C(O)[C@H]1O[C@H](Oc2cc3oc(-c4ccccc4)cc(=O)c3c(O)c2O)[C@H](O)[C@@H](O)[C@H]1O | inactive
NC1CCC(Nc2nc(Nc3ccc(C(=O)N4CCCCC4)cc3)c3ncn(-c4cccc(F)c4)c3n2)CC1 (stereo unspecified) | inactive
O=C1NC(=O)C(=Cc2ccc3c(c2)OC(F)(F)O3)S1 | inactive
CC#CCn1c(N2CCC[C@@H](N)C2)nc2c1c(=O)n(Cc1nc(C)c3ccccc3n1)c(=O)n2C | inactive
COc1ccc(-c2coc3cc(O)cc(O)c3c2=O)cc1 | inactive
O=C(O)c1cc(O)c2c(c1)C(=O)c1cccc(O)c1C2=O | inactive
C=C1C(=O)[C@@]23C(CC[C@@H]1[C@H]2O)[C@@]12CO[C@]3(O)[C@@H](O)[C@@H]1C(C)(C)CC[C@@H]2O (stereo partly specified) | 16.5 µM (active)
